Measured values taken from PubChem BioAssay (NCI).
Values joined by “and” are separate entries in the source; they are usually repeats but may differ in a detail not shown here. Equal entries are not always repeated. The panel holds about 83,000 compounds, 20% with a hit somewhere; the sample as a whole holds those more often.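 Assay: single dose, 48 h. Readout: percent growth (0 = no net growth; negative = cell death). Active: <10.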 A number with no mark means an inactive call. Active and inactive are the calls of the source.

Experiments:
Assay in all cases: NCI-60 one-dose screen, 48 h (100 = growth as untreated, 0 = no growth, -100 = all killed)
Conditions in all cases: 10 µM
NCI-H23 lung = system: NCI-H23 lung
NCI-H226 lung = system: NCI-H226 lung
HOP-62 NSCLC = system: HOP-62 NSCLC
NCI-H460 lung = system: NCI-H460 lung
HOP-92 NSCLC = system: HOP-92 NSCLC
NCI-H522 lung = system: NCI-H522 lung
A549/ATCC NSCLC = system: A549/ATCC NSCLC
786-0 renal = system: 786-0 renal
NCI-H322M lung = system: NCI-H322M lung
COLO 205 colon = system: COLO 205 colon

Compound | growth (NCI-H23 lung) | growth (NCI-H226 lung) | growth (HOP-62 NSCLC) | growth (NCI-H460 lung) | growth (HOP-92 NSCLC) | growth (NCI-H522 lung) | growth (A549/ATCC NSCLC) | growth (786-0 renal) | growth (NCI-H322M lung) | growth (COLO 205 colon)
CC1CCC2(OC1)OC1C(O)C3C4CCC5CC(OC6OC(CO)C(OC7OC(CO)C(O)C(OC8OCC(O)C(O)C8O)C7OC7OC(CO)C(O)C(OC8OC(CO)C(O)C(O)C8O)C7O)C(O)C6O)C(O)CC5(C)C4CCC3(C)C1C2C (stereo unspecified) | -51.5% (active) | -50.1% (active) | -95.3% (active) | 5.81% (active) | -3.92% (active) | -71.4% (active) | -40.2% (active) | -92% (active) |  | 
[Cl][Hg][c]1ccc2ccccc2c1 | -67.1% (active) | -20.6% (active) | -79.9% (active) | -4.3% (active) |  | -95.1% (active) | 19.6% | -92.2% (active) | -53.1% (active) | -87.4% (active)
COC(=O)C1C(O)C(C)C(O)C(C)/C=C\C=C(C)C(=O)Nc2c(C)c(OC(C)=O)c3c(c2O)C(=O)C(C)=C2OCOC(=C23)C(C)=CC(C)(O)C(O)C(C)C1O (stereo unspecified) | 97.6% | 99.2% | 96.8% | 111% |  | 59.1% | 98.5% | 107% |  | 94.7%
CC12OOC(c3ccccc31)c1c2ccc2ccccc12 (stereo unspecified) | 32.7% | 86.7% | 73.3% | -63.2% (active) | -61.9% (active) | -91.2% (active) | 65.4% | 66.1% |  | -65.4% (active)
COc1cc([N+](=O)[O-])c2ncccc2c1[N+](=O)[O-] | 73.4% | 77.1% | 105% | 87.3% | 95.7% | -47.9% (active) | 97.9% | 77.7% |  | 86.1%
CC(C)(C)OOC(=O)/C=C\C(=O)OOC(C)(C)C | 103% | 102% | 97.7% | 109% | 88.3% | 107% | 110% | 108% |  | 110%
O=C1C=Cc2ccccc2C1=O | 73.5% | 100% | 73% | 78.7% | 93.7% | 47.2% | 97.9% | 110% |  | 117%
CC/C(=C/c1ccc(OC)cc1)[N+](=O)[O-] | 51.8% | -12.5% (active) | 78.1% | 52.7% |  | -47.7% (active) | 62.3% | -83.5% (active) |  | -60.3% (active)
O=C(CBr)Nc1ccc(Cl)cc1 | 81.2% | 91.2% |  | 106% | 91.9% | -67.2% (active) | 100% | 56.6% |  | 
COc1cc2c(c(OC)c1OC)-c1ccc(O)c(=O)cc1[C@@H](NC(C)=O)CC2 | 65.1% | 68.9% | 28.9% | 24.6% |  |  | 31.9% | 68.9% |  | 72.6%
Oc1c(Cl)cc(Cl)c2ccccc12.[Cu+2] | 91.4% |  | 108% | 99.4% | 104% | 71.2% | 111% | 116% |  | 102%
CC(=O)Nc1c2sscc-2n(C)c1=O | -95.3% (active) | -100% (active) | -100% (active) | -77.4% (active) |  | -90.8% (active) | -65% (active) | -100% (active) |  | -87.1% (active)
CS(=N)(=O)CCC(N)C(=O)O (stereo unspecified) | 95.2% | 101% | 98.3% | 112% | 106% | 96.9% | 97.8% | 102% |  | 122%
COc1cc2c(cc1OC)C13CCN4CC5=CCOC6CC(=O)N2C1C6C5CC43 (stereo unspecified) | 90% and 100% | 95.9% and 95.7% | 120% and 102% | 120% and 83.2% | 87.4% | 105% and 99.1% | 99.4% | 112% and 99.6% |  | 95.8% and 89%
COc1ccc2c(ccc3oc([N+](=O)[O-])cc32)c1 | -9.56% (active) | -4.88% (active) | -4.6% (active) | -3.44% (active) | 10.8% | -52% (active) | 0.82% (active) | -2.34% (active) |  | -76.3% (active)
C=NCC#N | 97.8% and 97.9% | 107% and 99.3% | 93.2% and 93.4% | 102% and 120% | 97.6% | 68.8% and 103% | 110% and 104% | 99.4% and 103% |  | 113% and 111%
CCOP(=O)(OCC)C(O)c1ccccc1Cl (stereo unspecified) | 99.4% | 98.1% | 109% | 102% |  | 95.7% | 105% | 102% |  | 107%
NNc1ccccc1 | 108% | 96.3% | 85.4% | 60.4% |  |  | 84.3% | 79.7% |  | 85.4%
CC[C@@]1(O)C[C@H](OC2CC(N(C)C)C(O)C(C)O2)c2c(cc3c(c2O)C(=O)c2c(O)ccc(O)c2C3=O)[C@H]1C(=O)OC (stereo partly specified) | -79.6% (active) | -62.3% (active) | -69.6% (active) | -64% (active) | -68.9% (active) | -70.1% (active) | -84.8% (active) | -97.5% (active) |  | 
COC(C(=O)C(O)C(C)O)C1Cc2cc3cc(OC4CC(OC(C)=O)C(OC5CC(O)C(OC)C(C)O5)C(C)O4)cc(O)c3c(O)c2C(=O)C1OC1CC(OC2CC(OC3CC(C)(O)C(OC(=O)C(C)C)C(C)O3)C(O)C(C)O2)C(O)C(C)O1 (stereo unspecified) | 8.85% (active) | -12.6% (active) | -5.14% (active) | -10.2% (active) | -16.5% (active) | -60.9% (active) | -39.3% (active) | 0.268% (active) |  | -83.5% (active)
Oc1c(I)cc(I)cc1I |  | 98.6% | 103% | 105% | 106% |  | 106% |  |  | 
COc1cc(/C=C/[N+](=O)[O-])cc(Br)c1OC | -67.9% (active) | -18.3% (active) | 59.5% |  | 72.6% | -71.5% (active) | 57.2% | -56.7% (active) |  | 
CC(C)c1cc([N+](=O)[O-])cc([N+](=O)[O-])c1O | 102% | 102% | 98.5% | 105% | 75.1% | 103% | 103% | 101% |  | 105%
O=C(CBr)Nc1ccccc1 | 93.1% | 98.4% | 109% | 107% | 101% | -84% (active) | 98.5% | 102% |  | 116%
COc1cc([C@@H]2c3cc4c(c(O)c3C[C@H]3COC(=O)[C@@H]32)OCO4)cc(OC)c1OC | 17.3% | 48.8% |  | 0.25% (active) | -31.4% (active) | -25% (active) | 24.9% | -69.8% (active) |  | -69.5% (active)
O=[P+](O)c1ccccc1 | 107% | 107% | 93.9% | 106% | 101% |  | 107% |  |  | 
COc1ccccc1/C=C/[N+](=O)[O-] | 74.9% | 96.1% | 97.1% | 74.4% |  | 62.6% | 75.5% | 93.1% |  | 
O=[N+]([O-])/C=C\c1ccc2c(c1)OCO2 | 87.2% | 103% |  | 84.8% | 79.3% | 72.2% | 81.7% | 89.6% |  | 
COc1cc(/C=C/[N+](=O)[O-])cc(OC)c1OC | 45% |  | 16.8% | 6.31% (active) | 58.1% | -54.8% (active) | 54.2% | -48% (active) |  | 
O=C1CCC(=O)N1SC(Cl)(Cl)Cl | 108% | 101% | 113% | 108% | 105% | 80.4% | 107% | 106% |  | 112%
